# Test results reported in ChEMBL document CHEMBL1157539, “Thousands of chemical starting points for antimalarial lead identification” (Nature, 2010).
# How the values were obtained:
# Assay type in all cases: functional
# Plasmodium falciparum [1] = test: GSK_TCMDC: Inhibition of Plasmodium falciparum 3D7 in whole red blood cells, using parasite LDH activity as an index of growth. Test compounds present at 2uM
# Plasmodium falciparum [2] = test: GSK_TCMDC: Inhibition of Plasmodium falciparum Dd2 in whole red blood cells, using parasite LDH activity as an index of growth. Test compounds present at 2uM
# HepG2 = test: GSK_TCMDC: Percent inhibition of human HepG2 cell line. Test compounds present at 10uM.
SMILES,Inhibition (Plasmodium falciparum [1]) [%],Inhibition (Plasmodium falciparum [2]) [%],Inhibition (HepG2) [%]
COc1cc(F)c2ncc(Cl)c([C@H](O)CN3CCC(NCc4cc5c(cn4)OCCO5)CC3)c2c1.Cl,100,49,10
Cc1[nH]c(C)c(-c2ccc(Oc3cccc(Cl)c3)cc2)c(=O)c1Cl,99,97,40
Cc1cccc2nc(-c3ccc(-c4cccc(C(=O)N5CCCCC5C(C)O)c4)s3)[nH]c12 (centres undefined),100,53,27
CCC(Cc1ccccc1)c1cc(O)c(Cc2ccc(-c3ccccc3)cc2)c(=O)o1 (centres undefined),89,0,3
Cc1cc(N2CCOCC2)nc(Nc2ccc(NC(=O)Nc3ccc(F)cc3)cc2)n1,100,34,35
CCCc1cc(NC2CCN(C)CC2)nc(Nc2ccc(F)cc2)n1,95,16,20
O=C(C=Cc1cn(-c2ccccc2)nc1-c1cccs1)N1CCN(c2ccncc2)CC1,100,61,31
N#Cc1ccc(CN2CCCN(Cc3cccc(NC(=O)c4ccc(-c5ccccc5)cc4)c3)CC2)cc1.O=C(O)C(F)(F)F,88,12,33
COc1ccc(NC(=O)C2c3ccccc3C(=O)N(C3CCCC3)C2c2cccs2)cc1OC (centres undefined),90,96,0
CCNc1cc(CCCC(=O)OCC)nc(Nc2ccc(C)cc2)n1.O=C(O)C(F)(F)F,100,63,17
CN(C)c1ccc(-c2csc(C(=O)NC3CCN(CCC(C)(C)C)C3)c2)cc1.O=C(O)C(F)(F)F (centres undefined),95,36,20
O=C(Nc1ccc(OC2CCN(Cc3ccccc3)CC2)c(Cl)c1)c1cccs1.O=C(O)C(F)(F)F,96,95,2
CCCC(C)Nc1nc(C)cc(N[C@@H](CC(C)C)C(=O)NC2CCCC2)n1.O=C(O)C(F)(F)F (some centres undefined),85,22,6
O=C1CN(C(=O)CCC2CCCC2)C(c2ccc(F)cc2)c2cc(F)ccc2N1 (centres undefined),100,75,12
Cc1nc(N)nc(N)c1OCCCCCCOc1ccccc1.Cl,95,0,59
O=C(Nc1cccc(-c2ccc(-c3nc4cc(F)ccc4[nH]3)cc2)c1)Nc1ccc(Cl)c(Cl)c1,100,49,79
Cl.N=C(N)c1cc(Br)cc(NC(=O)Nc2cc(Br)cc(C(=N)N)c2)c1,93,76,0
Cl.NCc1ccc(Nc2nccc(Nc3ccc(-c4ccccc4)cc3)n2)cc1,100,98,47
COc1cc(F)c2ncc(F)c(CCN3C[C@H](CNCc4ccc5c(n4)NC(=O)CS5)[C@H](O)C3)c2c1.Cl,91,47,10
Cc1ccn2cc(-c3ccc(NC(=O)c4ccc(Br)o4)cc3)nc2c1,98,41,100
Cc1nn(-c2cccc(Cl)c2)c2c1C(C(=O)c1ccc3c(c1)OCO3)CC(=O)N2 (centres undefined),98,95,5

SMILES,Inhibition (Plasmodium falciparum [1]) [%],Inhibition (Plasmodium falciparum [2]) [%],Inhibition (HepG2) [%]
COc1ccc(NC(=O)/C=C/c2cc(F)cc(C(F)(F)F)c2)cc1OCCN(C(C)C)C(C)C.O=C(O)C(F)(F)F,97,21,18
CC(=O)c1cccc(NC(=O)NC2CCN(c3ccnc(Nc4ccc(F)cc4)n3)C2)c1 (centres undefined),99,94,10
Cc1cccc2nc(-c3ccc(-c4ccc(CNCC5CCCO5)cc4)cc3)[nH]c12.O=C(O)C(F)(F)F (centres undefined),100,81,36
CCOC(=O)c1ccc(NC(=O)Nc2cccc(-c3ccc(-c4nc5cc(C(F)(F)F)ccc5[nH]4)cc3)c2)cc1,100,99,62
Cc1noc(C)c1-c1cccc(CNCc2ccc(-c3ccc(-c4nc5ccccc5[nH]4)s3)cc2)c1.O=C(O)C(F)(F)F,100,79,41
COc1ccc(CCc2ccc(-c3c(C)[nH]c(C)c(Cl)c3=O)cc2)cc1OC,99,97,0
CCCC1N=C(N)N=C(N)N1c1ccccc1.Cl (centres undefined),93,0,0
COc1ccc(NC(=O)c2ccc(-c3nc(-c4ccc(Cl)cc4)cs3)cc2)cc1N1CCN(C)CC1,91,34,30
CCOc1ccccc1CCNCC1CCN(CC2CCCCC2)CC1.O=C(O)C(F)(F)F,84,59,35
CCOc1ccc(CCC(=O)O)cc1OCC,94,0,60
C[C@H](Cc1ccc(OCCNC[C@H](O)c2cccc(Cl)c2)cc1)NC[C@H](O)c1ccc(Cl)c(Cl)c1.O,83,64,69
O=C(Cc1ccccc1)NC1CCN(c2ccnc3cc(Cl)ccc23)C1.O=C(O)C(F)(F)F (centres undefined),100,78,6
Cc1ccc(F)cc1-c1cc(N2CCCN(C(=O)c3ccc(Br)o3)CC2)ncn1,94,91,0
COc1cccc(CNC(=O)[C@@H]2CN(C(=O)c3ccccc3)CCN2)c1.O=C(O)C(F)(F)F,92,0,4
O=C(Nc1ccncc1)c1cc(C(=O)Nc2ccncc2)cc([N+](=O)[O-])c1,100,50,1
O=C(NCCc1ccccc1)N(Cc1ccccc1-c1cccc(CNC2CCCC2)c1)C1CCN(Cc2ccccc2)CC1.O=C(O)C(F)(F)F,95,87,31
Br.NC1=NC2(CCCCC2)N(OCCCCCCC2CCCCC2)C(N)=N1,97,49,77
O=C(C=Cc1ccc(F)cc1)N1CCN(S(=O)(=O)c2ccc(Cl)cc2)CC1,91,93,10
CCCN(CC1CC1)c1ncc(-c2cccc(CNCCC3CCCN3C)c2)cn1 (centres undefined),98,43,77
Cc1cc(O)c(CNC2CCCCC2)cc1C.Cl,95,95,6
Cc1nc2nc(N)nc(N)c2c(C)c1Cc1ccccc1.Cl,95,0,62

SMILES,Inhibition (Plasmodium falciparum [1]) [%],Inhibition (Plasmodium falciparum [2]) [%],Inhibition (HepG2) [%]
Cl.N#Cc1ccc2c(c1)CCN(CCC1CCC(NC(=O)/C=C/c3cccc4cc[nH]c34)CC1)CC2 (centres undefined),89,29,22
N#Cc1c(N)nc(SCC(=O)Nc2cc(C(F)(F)F)ccc2Cl)c(C#N)c1-c1cccs1,90,96,23
COc1ccc(C(O)CNC(C)CCc2ccc(F)cc2)cc1C(F)(F)F.Cl (centres undefined),99,98,92
CCN(CC)CCN(Cc1ccc(-c2ccc(C(F)(F)F)cc2)cc1)C(=O)Cn1cc(CCCc2cccc(F)c2F)c(=O)c2ccccc21.O=C(O)C(O)C(O)C(=O)O,89,20,13
CN1C(=CC(=O)NC(=O)c2ccccc2)C(C)(C)c2ccccc21,93,89,0
CN1CCCN(Cc2cccc(-c3cccc(NC(=O)c4cccc(C#N)c4)c3)c2)CC1.O=C(O)C(F)(F)F,95,33,18
O=C(C=Cc1ccc(Cl)c(Cl)c1)NCCCCCN1CCC(c2n[nH]c3ccccc23)CC1,99,29,32
CCCC/C=C(\Cl)c1ccc(O)c2c1C[C@H]1C[C@H]3[C@H](N(C)C)C(O)=C(C(N)=O)C(=O)[C@@]3(O)C(O)=C1C2=O.Cl,90,98,16
CCCCOc1cc(CNCCCCCCNCc2cc(OCCCC)cc3ccccc23)c2ccccc2c1.CS(=O)(=O)O,100,92,99
CCCc1cc(Cc2cnc(N)nc2N)cc(CCC)c1OCCCCCC(=O)OCC,95,0,12
COc1ccc(CCC(C)(C)NCC(O)c2cccc(C(F)(F)F)c2)cc1 (centres undefined),99,98,26
Nc1c2c(nc3ccc(Oc4ccc(Br)cc4Br)cc13)CCCC2,99,47,33
c1ccc([C@H]2CN3CCSC3=N2)cc1 [LEVAMISOLE],93,1,11
CN(CC1CCC(NC(=O)/C=C/c2ccc(Cl)c(Cl)c2)CC1)C1CCC(c2c[nH]c3ccccc23)CC1 (centres undefined),99,53,53
CCn1c(Cc2ccccc2)nnc1SCC(=O)N1c2ccccc2Sc2ccccc21,99,96,0
N=c1c2nc(-c3c(F)cccc3Cl)[nH]c(=O)c2[nH]c(=O)n1-c1ccccc1,95,0,52
NC(=O)C1CCN(Cc2ccc(-c3ccc(-c4nc5cc(F)ccc5[nH]4)cc3)cc2)CC1.O=C(O)C(F)(F)F,100,100,12
Cc1cc(-c2ccc(NC(=O)N3CCc4cc(Cl)c(N5CCN(C)CC5)cc43)cc2)ccc1C#N,100,83,100
Br.CCCOc1ccc(CCCON2C(N)=NC(N)=NC2(C)C)cc1,95,94,65
CCC(C)(C)C1CCc2[nH]c3ccccc3c(=O)c2C1 (centres undefined),97,96,16
Cl.c1ccc(-c2nc3ccccc3[nH]2)c(Nc2ccnc3cc(-c4nccs4)ccc23)c1,100,98,0
